Test results taken from the supplement of paper PMC10849652.
About 8,800 targets were measured; listed, in parts, are those with a hit and a random draw of the rest. About 0.5% of all pairs of compound and target were hits. Unmarked numbers belong to inactive results.

Key:
Test in all cases: log2 fold change, soluble protein after heating vs DMSO (PISA); higher = thermal stabilisation; K562 lysate, 10 uM; active = over 0.2 and 3.5 SD of the protein, either way, in both replicates (recomputed)
[1] = compound: CS(=O)(=O)CCNCc1ccc(-c2ccc3ncnc(Nc4ccc(OCc5cccc(F)c5)c(Cl)c4)c3c2)o1 [lapatinib]
Outline: (§1)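 K562 pellets were dounce-homogenised in PBS pH 7.4 with 1 mM MgCl2, and the crude extract at 1 mg/mL protein was treated with 10 μM compound for 30 min. Aliquots were heated for 3 min across 48°C-58°C, pooled, and brought to 0.5% NP-40 at 4°C; soluble protein was the supernatant after 21,000xg for 90 min. Soluble protein was quantified by TMTpro 16plex LC-MS/MS with channel sums equalised, and reported as log2 fold change in thermal stability against DMSO controls, with values from duplicates.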

[2] = compound: CS(=O)(=O)N1CCN(Cc2cc3nc(-c4cccc5[nH]ncc45)nc(N4CCOCC4)c3s2)CC1 [pictilisib]
Outline: as §1

[3] = compound: C[C@@H](Oc1cc(-c2cnn(C3CCNCC3)c2)cnc1N)c1c(Cl)ccc(F)c1Cl [crizotinib]
Outline: as §1

[4] = compound: C[C@H](C1=CC=C(C=C1)C(=O)NC2=C3C=CNC3=NC=C2)N
Outline: as §1

[5] = compound: C[C@H](Nc1ncnc2nc[nH]c12)c1cc2cccc(Cl)c2c(=O)n1-c1ccccc1 [duvelisib]
Outline: as §1

[6] = compound: Cc1cc(Nc2cc(CN3CCOCC3)c3nc(C)c(Cc4ccc(Cl)cc4F)n3n2)n[nH]1 [gandotinib]
Outline: as §1

[7] = compound: Cc1cc(Nc2cc(N3CCN(C)CC3)nc(Sc3ccc(NC(=O)C4CC4)cc3)n2)n[nH]1 [tozasertib]
Outline: as §1

[8] = compound: Cc1ccc(-n2nc(C(C)(C)C)cc2NC(=O)Nc2ccc(OCCN3CCOCC3)c3ccccc23)cc1 [doramapimod]
Outline: as §1

[9] = compound: Cc1ccc(NC(=O)c2ccc(CN3CC[C@H](N(C)C)C3)c(C(F)(F)F)c2)cc1Nc1nccc(-c2cncnc2)n1 [bafetinib]
Outline: as §1

[10] = compound: Cc1cccc(CC(=O)N2CCc3c2ccc(-c2cn(C)c4ncnc(N)c24)c3F)n1
Outline: as §1

UniProt O43741, sequence (O43741 whole entry, looked up): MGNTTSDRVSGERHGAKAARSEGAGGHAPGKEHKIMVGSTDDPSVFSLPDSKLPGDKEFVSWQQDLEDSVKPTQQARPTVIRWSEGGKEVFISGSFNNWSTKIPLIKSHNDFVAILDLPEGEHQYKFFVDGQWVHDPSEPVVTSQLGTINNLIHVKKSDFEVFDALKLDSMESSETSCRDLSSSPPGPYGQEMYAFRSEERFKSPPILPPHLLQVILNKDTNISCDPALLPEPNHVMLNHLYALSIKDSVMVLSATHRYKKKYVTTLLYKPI
UniProt Q8NA72, sequence (Q8NA72 whole entry, looked up): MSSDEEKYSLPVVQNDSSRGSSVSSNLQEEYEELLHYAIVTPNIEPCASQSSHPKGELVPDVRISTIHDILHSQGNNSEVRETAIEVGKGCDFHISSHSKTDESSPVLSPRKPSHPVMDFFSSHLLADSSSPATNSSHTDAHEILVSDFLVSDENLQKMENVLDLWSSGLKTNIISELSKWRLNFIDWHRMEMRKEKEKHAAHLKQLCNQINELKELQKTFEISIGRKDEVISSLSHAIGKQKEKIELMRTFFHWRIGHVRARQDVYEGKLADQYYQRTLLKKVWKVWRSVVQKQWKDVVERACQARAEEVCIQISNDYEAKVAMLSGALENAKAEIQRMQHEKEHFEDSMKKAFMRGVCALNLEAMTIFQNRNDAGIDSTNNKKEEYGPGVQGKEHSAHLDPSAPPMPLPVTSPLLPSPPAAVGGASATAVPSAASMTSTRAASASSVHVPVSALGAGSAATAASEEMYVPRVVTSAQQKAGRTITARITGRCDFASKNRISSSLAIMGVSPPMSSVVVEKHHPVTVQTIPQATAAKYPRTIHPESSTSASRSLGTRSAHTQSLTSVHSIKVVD
UniProt Q8NEB9, sequence (Q8NEB9 whole entry, looked up): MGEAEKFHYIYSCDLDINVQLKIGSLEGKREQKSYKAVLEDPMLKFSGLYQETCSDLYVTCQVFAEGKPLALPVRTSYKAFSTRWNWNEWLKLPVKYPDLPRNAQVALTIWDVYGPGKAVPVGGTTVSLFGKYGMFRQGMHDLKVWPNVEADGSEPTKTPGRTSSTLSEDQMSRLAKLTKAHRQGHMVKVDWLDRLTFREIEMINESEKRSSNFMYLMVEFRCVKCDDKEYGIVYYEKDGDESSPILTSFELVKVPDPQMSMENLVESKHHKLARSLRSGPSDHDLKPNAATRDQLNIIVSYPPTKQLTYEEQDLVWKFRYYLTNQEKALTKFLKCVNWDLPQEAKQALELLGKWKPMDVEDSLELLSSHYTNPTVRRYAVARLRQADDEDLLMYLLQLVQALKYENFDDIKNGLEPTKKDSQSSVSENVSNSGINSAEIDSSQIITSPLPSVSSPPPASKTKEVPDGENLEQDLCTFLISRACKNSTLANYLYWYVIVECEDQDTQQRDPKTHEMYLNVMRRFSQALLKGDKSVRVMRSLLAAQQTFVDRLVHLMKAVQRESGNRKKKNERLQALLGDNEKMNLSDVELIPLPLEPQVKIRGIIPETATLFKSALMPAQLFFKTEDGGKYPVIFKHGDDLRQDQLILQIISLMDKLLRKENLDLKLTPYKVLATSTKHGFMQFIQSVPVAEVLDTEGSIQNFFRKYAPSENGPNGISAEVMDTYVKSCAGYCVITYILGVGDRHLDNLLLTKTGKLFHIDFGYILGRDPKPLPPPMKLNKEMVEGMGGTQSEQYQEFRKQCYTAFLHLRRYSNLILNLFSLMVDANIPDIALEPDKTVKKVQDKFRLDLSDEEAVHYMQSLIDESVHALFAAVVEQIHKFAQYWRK
UniProt O60825, sequence (O60825 whole entry, looked up): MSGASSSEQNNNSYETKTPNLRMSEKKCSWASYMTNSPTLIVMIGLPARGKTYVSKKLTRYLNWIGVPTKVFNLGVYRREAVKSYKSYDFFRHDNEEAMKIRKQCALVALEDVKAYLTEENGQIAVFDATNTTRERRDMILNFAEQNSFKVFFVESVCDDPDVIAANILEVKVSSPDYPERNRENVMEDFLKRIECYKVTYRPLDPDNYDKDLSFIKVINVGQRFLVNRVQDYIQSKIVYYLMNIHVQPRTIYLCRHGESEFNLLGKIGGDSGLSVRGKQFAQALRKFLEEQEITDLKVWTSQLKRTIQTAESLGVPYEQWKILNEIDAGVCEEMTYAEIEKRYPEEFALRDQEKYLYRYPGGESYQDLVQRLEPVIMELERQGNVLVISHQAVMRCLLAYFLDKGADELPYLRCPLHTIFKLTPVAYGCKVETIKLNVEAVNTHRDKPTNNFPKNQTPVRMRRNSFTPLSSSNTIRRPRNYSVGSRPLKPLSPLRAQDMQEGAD
UniProt O15067, sequence (O15067 whole entry, looked up): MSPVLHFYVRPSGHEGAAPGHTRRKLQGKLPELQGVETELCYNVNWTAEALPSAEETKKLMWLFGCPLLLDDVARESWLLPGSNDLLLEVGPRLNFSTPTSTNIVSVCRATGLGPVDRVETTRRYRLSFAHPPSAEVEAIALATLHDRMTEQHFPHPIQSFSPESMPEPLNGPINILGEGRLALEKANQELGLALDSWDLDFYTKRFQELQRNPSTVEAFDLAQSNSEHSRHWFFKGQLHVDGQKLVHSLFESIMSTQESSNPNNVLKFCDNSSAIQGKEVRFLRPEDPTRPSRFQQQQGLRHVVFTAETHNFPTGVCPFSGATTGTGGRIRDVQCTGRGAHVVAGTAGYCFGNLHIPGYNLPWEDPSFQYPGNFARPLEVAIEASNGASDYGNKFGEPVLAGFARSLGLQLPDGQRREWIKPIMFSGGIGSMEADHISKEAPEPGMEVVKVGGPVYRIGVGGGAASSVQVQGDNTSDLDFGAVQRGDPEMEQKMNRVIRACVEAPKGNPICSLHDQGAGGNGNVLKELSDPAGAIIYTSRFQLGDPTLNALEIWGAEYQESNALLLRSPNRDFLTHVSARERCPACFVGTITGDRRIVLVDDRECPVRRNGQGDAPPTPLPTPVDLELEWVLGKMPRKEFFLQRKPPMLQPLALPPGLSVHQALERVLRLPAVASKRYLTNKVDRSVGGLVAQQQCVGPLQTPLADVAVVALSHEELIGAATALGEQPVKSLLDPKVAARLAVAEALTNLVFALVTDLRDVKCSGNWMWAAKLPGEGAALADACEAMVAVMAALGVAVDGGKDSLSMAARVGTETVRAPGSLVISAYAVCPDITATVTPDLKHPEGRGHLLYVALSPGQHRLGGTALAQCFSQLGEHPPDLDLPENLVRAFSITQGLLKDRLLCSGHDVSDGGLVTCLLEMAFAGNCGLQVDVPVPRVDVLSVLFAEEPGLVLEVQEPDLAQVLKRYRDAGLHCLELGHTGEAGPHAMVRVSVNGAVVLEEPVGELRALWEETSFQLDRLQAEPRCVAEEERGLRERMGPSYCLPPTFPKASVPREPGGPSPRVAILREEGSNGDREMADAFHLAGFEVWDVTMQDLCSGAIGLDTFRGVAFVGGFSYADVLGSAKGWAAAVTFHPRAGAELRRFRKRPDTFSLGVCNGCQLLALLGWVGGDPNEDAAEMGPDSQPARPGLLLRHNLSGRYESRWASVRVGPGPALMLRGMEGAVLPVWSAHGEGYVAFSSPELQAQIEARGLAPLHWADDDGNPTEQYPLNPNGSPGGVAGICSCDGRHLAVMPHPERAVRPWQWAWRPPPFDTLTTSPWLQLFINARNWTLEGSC
UniProt Q9Y446, sequence (Q9Y446 whole entry, looked up): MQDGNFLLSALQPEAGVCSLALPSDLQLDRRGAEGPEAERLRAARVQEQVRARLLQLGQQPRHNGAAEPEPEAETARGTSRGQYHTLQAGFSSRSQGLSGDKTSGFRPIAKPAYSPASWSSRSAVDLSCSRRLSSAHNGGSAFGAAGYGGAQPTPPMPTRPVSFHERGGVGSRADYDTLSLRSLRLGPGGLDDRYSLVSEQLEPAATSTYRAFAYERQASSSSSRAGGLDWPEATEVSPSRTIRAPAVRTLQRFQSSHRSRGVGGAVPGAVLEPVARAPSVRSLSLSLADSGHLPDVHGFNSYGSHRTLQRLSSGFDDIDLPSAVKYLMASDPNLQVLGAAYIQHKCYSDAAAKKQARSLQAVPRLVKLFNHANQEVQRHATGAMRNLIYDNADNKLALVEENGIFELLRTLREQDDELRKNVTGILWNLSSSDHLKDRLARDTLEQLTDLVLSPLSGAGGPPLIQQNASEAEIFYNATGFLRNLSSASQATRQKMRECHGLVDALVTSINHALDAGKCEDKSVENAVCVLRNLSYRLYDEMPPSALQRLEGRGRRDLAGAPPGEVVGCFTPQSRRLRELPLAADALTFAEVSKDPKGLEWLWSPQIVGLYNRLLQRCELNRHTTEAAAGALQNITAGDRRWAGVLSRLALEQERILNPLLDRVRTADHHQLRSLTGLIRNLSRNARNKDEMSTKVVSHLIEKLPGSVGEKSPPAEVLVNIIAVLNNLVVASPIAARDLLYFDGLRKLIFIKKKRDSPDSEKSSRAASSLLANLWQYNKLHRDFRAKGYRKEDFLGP
UniProt Q96S99, sequence (Q96S99 whole entry, looked up): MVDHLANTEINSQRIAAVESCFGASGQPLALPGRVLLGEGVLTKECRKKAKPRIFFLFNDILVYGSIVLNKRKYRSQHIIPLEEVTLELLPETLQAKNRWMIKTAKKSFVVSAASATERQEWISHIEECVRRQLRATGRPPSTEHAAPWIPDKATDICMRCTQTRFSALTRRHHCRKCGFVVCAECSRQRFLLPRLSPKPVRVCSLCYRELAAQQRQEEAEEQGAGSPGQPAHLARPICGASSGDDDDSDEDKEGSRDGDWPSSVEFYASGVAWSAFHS
UniProt O00764, sequence (O00764 whole entry, looked up): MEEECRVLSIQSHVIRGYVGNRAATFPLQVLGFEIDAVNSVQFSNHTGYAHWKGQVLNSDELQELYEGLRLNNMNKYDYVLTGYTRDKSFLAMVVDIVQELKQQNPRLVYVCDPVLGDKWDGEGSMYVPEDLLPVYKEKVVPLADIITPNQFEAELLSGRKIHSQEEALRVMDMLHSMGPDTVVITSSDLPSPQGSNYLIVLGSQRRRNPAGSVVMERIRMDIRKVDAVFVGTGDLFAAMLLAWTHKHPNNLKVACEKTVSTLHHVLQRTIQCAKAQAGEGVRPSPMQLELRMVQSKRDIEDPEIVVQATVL

| Target | log2 fold change [1] | log2 fold change [2] | log2 fold change [3] | log2 fold change [4] | log2 fold change [5] | log2 fold change [6] | log2 fold change [7] | log2 fold change [8] | log2 fold change [9] | log2 fold change [10] |
| --- | --- | --- | --- | --- | --- | --- | --- | --- | --- | --- |
| PYURF (UniProt Q96I23) | 0.036 | -0.066 | 0.016 | 0.01 | 0.087 | -0.015 | -0.048 | 0.011 | 0.091 | 0.015 |
| PTGS1 isoform 6 (UniProt P23219) | 0.004 | -0.068 | 0.007 | -0.236 (active) | -0.001 | 0.109 | 0.029 | 0.036 | -0.079 | 0.093 |
| PRC1 (UniProt O43663) | -0.014 | -0.007 | -0.109 | 0.023 | 0.059 | -0.003 | 0.017 | 0.004 | -0.079 | 0.025 |
| PDXK (UniProt O00764) | -0.026 | 0.014 | 0.004 | -0.134 | 0.041 | 0.109 | -0.014 | -0.072 | 0.046 | 0.083 |
| PPIL3 (UniProt Q9H2H8) | 0.05 | -0.062 | 0.079 | -0.115 | -0.009 | 0.084 | -0.019 | 0 | -0.037 | 0.08 |
| PGPEP1 (UniProt Q9NXJ5) | 0.023 | -0.013 | 0.011 | -0.025 | 0.057 | -0.029 | 0.03 | 0.045 | -0.013 | -0.019 |
| POC5 (UniProt Q8NA72) | -0.133 | -0.12 | 0.02 | 0.022 | -0.041 | 0.107 | -0.086 | -0.023 | 0.051 | 0.031 |
| PTPN23 (UniProt Q9H3S7) | 0.003 | -0.028 | -0.014 | 0.005 | -0.023 | -0.031 | 0.013 | 0.016 | -0.032 | 0.023 |
| PKP3 isoform 2 (UniProt Q9Y446) | -0.007 | -0.004 | 0.043 | -0.024 | -0.048 | 0.04 | -0.039 | 0.08 | -0.085 | 0.027 |
| PRKAB2 (UniProt O43741) | -0.029 | 0.09 | -0.013 | -0.698 (active) | 0.019 | 0.25 | 0.111 | 0.039 | 0.052 | 0.142 |
| PRKCB isoform 2 (UniProt P05771) | -0.001 | 0.003 | 0.036 | -0.012 | 0.033 | -0.122 | 0.035 | 0.009 | -0.01 | 0.021 |
| PFDN2 (UniProt Q9UHV9) | -0.001 | -0.017 | 0.054 | 0.365 (active) | 0 | -0.1 | 0.053 | 0.005 | -0.064 | -0.13 |
| PIK3C3 (UniProt Q8NEB9) | -0.066 | 0.041 | -0.009 | -0.137 | 0.107 | 0.272 (active) | -0.042 | -0.005 | -0.013 | 0.133 |
| PSTPIP2 (UniProt Q9H939) | 0.009 | 0.019 | -0.047 | 0.062 | -0.023 | -0.095 | 0.012 | 0.002 | -0.014 | -0.027 |
| POLR2B (UniProt P30876) | 0.009 | -0.048 | -0.054 | -0.032 | 0.001 | -0.018 | -0.016 | 0.046 | -0.067 | 0.036 |
| PIP4P2 (UniProt Q8N4L2) | 0.021 | -0.019 | 0.021 | 0.053 | 0.027 | -0.021 | 0.061 | 0.033 | -0.09 | -0.009 |
| PLIN2 (UniProt Q99541) | -0.009 | -0.041 | -0.038 | 0.023 | 0.014 | -0.254 (active) | 0.096 | -0.003 | -0.067 | 0.011 |
| PFAS (UniProt O15067) | -0.01 | -0.011 | -0.067 | -0.011 | -0.009 | 0.002 | -0.008 | 0.035 | -0.028 | 0.019 |
| PHKA1 (UniProt P46020) | -0.117 | -0.003 | -0.001 | -0.042 | -0.044 | 0.069 | 0.009 | 0.024 | 0.051 | -0.047 |
| PPP3CA isoform 2 (UniProt Q08209) | -0.008 | 0.085 | 0.048 | 0.075 | 0.008 | -0.099 | -0.068 | -0.006 | -0.026 | -0.091 |
| PPP4R2 (UniProt Q9NY27) | 0.057 | -0.003 | 0.023 | 0.159 | 0.003 | -0.011 | -0.007 | -0.022 | 0.021 | -0.048 |
| POLR2M (UniProt P0CAP2) | -0.034 | -0.055 | 0.016 | -0.031 | 0.015 | 0.02 | 0.185 | 0.009 | -0.011 | 0.041 |
| POLD1 (UniProt P28340) | -0.014 | -0.021 | -0.022 | 0.013 | -0.019 | -0.061 | 0.003 | 0.02 | -0.022 | 0.017 |
| PCBP2 (UniProt H3BRU6) | 0.116 | -0.021 | -0.04 | 0.044 | 0.028 | 0.01 | -0.112 | -0.119 | 0.079 | -0.041 |
| PRKCSH (UniProt K7ELL7) | -0.009 | 0.028 | 0.061 | 0.181 | 0.1 | -0.047 | 0.062 | -0.044 | 0.031 | -0.019 |
| PDIA4 (UniProt P13667) | -0.018 | 0.006 | 0.09 | 0.029 | -0.011 | -0.026 | 0 | -0.057 | 0.014 | -0.045 |
| PRPF38A (UniProt Q8NAV1) | -0.001 | 0.039 | -0.248 | -0.399 (active) | 0.03 | 0.024 | -0.034 | 0.012 | -0.055 | 0.121 |
| PLEKHF1 (UniProt Q96S99) | -0.022 | -0.016 | -0.021 | -0.043 | 0.058 | 0.023 | 0.02 | 0.016 | 0.013 | 0.026 |
| PFKFB2 (UniProt O60825) | 0.006 | 0.001 | 0.017 | -0.016 | -0.015 | -0.035 | 0.038 | -0.018 | -0.07 | 0.01 |
